Source: PubChem
Compounds with a hit are over-represented: about 1.1% of the library has one in this group of screens.
VLA-4 inh = inhibition in a human VLA-4 binding assay; VLA-4 expressing cells, ligand binding flow cytometry; inhibition, % (about 7 µM as worked out from the volumes in the protocol); 0.2% of 330,000 active; AID 2557; in the data active means inhibition above about 50%
CaV13 FRET inh = Disruptors of the CACNA1D IQ motif to Ca2+-dependent inactivation inhibitor domain association, primary screening, Förster resonance energy transfer in intact living … | HEK cells, CFP/YFP FRET ICDI-IQ, plate reader, 10 min; percent FRET-ratio fall versus neutral wells | inhibition, % at 12.3 µM | 0.098% of 340,000 active | AID 743397;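 active means mean replicate inhibition of at least 30% and at least 1% of replicates passing that level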
ABCB6 inh MLPCN = human ABCB6 transporter inhibition; fluorescence ratio to DMSO, % at 10 µM; 0.19% of 360,000 active; K562-ABCB6 porphyrin accumulation, flow cytometry, 1 h; active compounds read low; AID 602162;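 active means fluorescence ratio to DMSO below 75%, the collection mean minus 3 SD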;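 further: signal is porphyrin accumulated inside mitochondria; lower ratio means ABCB6 inhibition with less porphyrin fluorescence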
Exocytosis inh = blocks lytic granule exocytosis; inhibition, % at 10 µM; 0.66% of 360,000 active; AID 651702; TALL-104 LAMP-1 surface exposure, flow cytometry; cells stimulated with thapsigargin and PMA;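 active means inhibition above about 55%, limit read from the data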
Hits are given with their value; – = inactive; · = no result shown; + = active, no number.

SMILES | VLA-4 inh | CaV13 FRET inh | ABCB6 inh MLPCN | Exocytosis inh
CCN(CC)CCOC(=O)c1ccc(N/C=C(/C#N)c2nc(-c3ccc(OC)c(OC)c3)cs2)cc1 | – | – | – | 63.9
CC1CCCCC12NC(=O)N(CC(=O)N1CCN(C(=O)c3ccco3)CC1)C2=O (stereo not given) | – | – | – | –
CCN1CCN(CCCNC(=O)c2ccc(/C=C3/Sc4ccccc4N(Cc4ccccc4F)C3=O)cc2)CC1 | – | – | – | 70
Cc1c(C=O)c2cc(OCc3ccccc3)ccc2n1C | – | – | – | 69.2
COC(=O)c1c(C(=O)OC)c(-c2ccccc2)n2c1CS(=O)(=O)C2 | – | – | – | –
O=C(Nc1ccccc1)c1ccc(NCCN2C(=O)CCC2=O)c([N+](=O)[O-])c1 | – | – | – | –
COc1ccc(-c2noc(CCC(=O)NCCCN3CCC(Cc4ccccc4)CC3)n2)cc1 | – | – | – | –
Cc1c(Nc2nc3ccccc3nc2N2CCN(c3ccccc3)CC2)c(=O)n(-c2ccccc2)n1C | – | – | – | –
C[C@H]1CN(c2ccc(N3CCN(C(=O)OC(C)(C)C)C[C@@H]3C)cc2C#N)CCN1Cc1ccccc1 | · | – | · | ·
CN(c1ccccc1)S(=O)(=O)c1cccc(NC(=O)c2cccc(C#N)c2)c1 | – | – | – | –
Cc1ccccc1Oc1cc(-n2ncc(Cl)c(Cl)c2=O)ncn1 | – | – | 60 | –
Cc1ccc(S(=O)(=O)N(C(=O)c2ccncc2)c2ccc(OC(=O)c3ccncc3)c3ccccc23)c(C)c1 | – | · | – | 100
COc1ccccc1C(=O)NCCC(=O)N1CC=C(c2ccccc2)CC1 | – | – | – | –
CSc1ccc(Oc2cccc3c2S(=O)(=O)N(C2CC2)C[C@@H](COCc2ccccc2)O3)cc1C | · | – | · | ·
COc1ccc(N2CC(C(=O)N3CCC(c4nc5ccccc5[nH]4)CC3)CC2=O)cc1 (stereo not given) | – | – | – | –
Nc1ccc(CSc2ccccc2)cc1 | · | – | – | –
Cc1ccc2nc(C)cc(Nc3ccc([N+](=O)[O-])cc3)c2c1 | – | – | – | 82.7
Cc1cc2oc(C(=O)N(Cc3ccccc3)c3ccccn3)cc(=O)c2cc1Cl | – | – | – | 57
COc1ccc(-c2sc3cc(OC)ccc3c2-c2ccc(OCCN3CCCCC3)cc2)cc1 | · | – | – | –
Cc1[nH]oc(=O)c1N=Nc1ccc2[nH]c(=O)[nH]c2c1 | – | – | 71 | –
Cc1c(Nc2c3ccccc3nc3ccccc23)c(=O)n(-c2ccccc2)n1C | – | 165.0 | – | –
CO[C@@H]1[C@H](O)CC[C@]2(O)CN(c3ccccc3)[C@](C)([C@H](O)CC=C(C)C)[C@@H]12 | · | – | · | ·
Cc1ccc(S(=O)(=O)N(C(=O)c2ccncc2)c2ccc(OC(=O)c3ccncc3)c3ccccc23)cc1 | – | – | – | 118
CCOC(=O)c1sc(NC(=O)C(CC)Sc2nnc3c4ccccc4n(C(C)C)c3n2)nc1C (stereo not given) | · | – | – | –
CCN(CC)CCN1C(=O)C(=O)/C(=C(/O)c2ccc3c(c2)CC(C)O3)C1c1ccc(OC)cc1 (stereo not given) | – | – | – | 92.1
SMILES | VLA-4 inh | CaV13 FRET inh | ABCB6 inh MLPCN | Exocytosis inh
CN(c1ccc(OCC(=O)OCC(=O)c2c(N)n(C)c(=O)n(C)c2=O)cc1)S(=O)(=O)c1ccc2ccccc2c1 | – | – | – | 69.2
N#Cc1c(N2CCCC2)nc(N)c2c(N)nc(N3CCCC3)cc12 | – | – | – | 60
C=CCOC(=O)C1=C[C@H](C(C)(C)C)[C@@H](CCCO)[C@H](OCC)O1 | · | – | – | 69
O=S1(=O)CC(N2CCN(CC3CC3)CC2)CN1Cc1cn(Cc2ccccc2C(F)(F)F)nn1 (stereo not given) | · | – | – | –
C=CCN=C1NC(c2cccc(C(F)(F)F)c2)C(C(=O)OC)=C(C)N1Cc1ccccc1C(F)(F)F (stereo not given) | · | – | · | ·
CCN1/C(=C/c2ccc3cc(C)ccc3[n+]2C)Sc2ccc3sccc3c21 | · | – | – | 61.5
CC(NC(=O)/C(C#N)=C/c1ccc([N+](=O)[O-])o1)c1ccccc1 (stereo not given) | – | – | – | 66.9
COCc1cc(N2CCN(C(=O)OC(C)(C)C)C[C@@H]2C)ccc1Br | · | – | · | ·
CC(=O)c1cc2c(ccc3ccccc32)oc1=O | – | + | – | –
Cc1ccc(NC(=O)COC(=O)CCC(=O)c2cccs2)c(Br)c1 | – | – | – | 75
Cc1ccc(F)c(S(=O)(=O)NC(=O)C2(C)CCN2C(=O)Cc2ccc(Cl)cc2Cl)c1 (stereo not given) | · | – | – | –
CCC(C)C(=O)Nc1cccc(SC)c1 (stereo not given) | – | · | · | ·
O=C(/C=C/c1ccccc1)c1ccccc1 | – | – | – | –
OC(CNCCc1ccccc1)COc1ccc(OCC(O)CNCCc2ccccc2)cc1 (stereo not given) | – | – | – | –
